# An excerpt weighted towards active compounds, which were near 1.3% of everything screened.
# BRCA1 expr up: qHTS Assay to Identify Small Molecule Activators of BRCA1 Expression; MCF7-BRCA1-FFLuc reporter, luminescence, 48 h; response scale: scaled: vehicle 0%, 10 µM genistein 100%; Potency, µM (series often up to 46.1 µM), for inactives: top-dose activation, actives largely listed as activators; 380,000 compounds, 1.1% hits; also: potency is read from the fitted curve at half-maximal effect; nearly all actives have a fitted effect of over 80% in size
#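 MCF7-BRCA1-FFLuc cells, 2000/well in phenol-red-free MEM, attached 2 h then treated 48 h at 37 C. Luciferase luminescence read 15 min after reagent; normalized to genistein maximum activation (10microM) and DMSO, concentration-response fitted.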
# PKM2 act: qHTS Assay for Activators of Human Muscle isoform 2 Pyruvate Kinase | Pyruvate kinase PKM (Homo sapiens), P14618 | purified PKM2, Kinase-Glo ATP luminescence, activation; response scale: 0% is enzyme alone, no compound | Potency, µM (titrated, usually from 57.5 µM), for the others: top-dose activation, usual class: activators | 260,000 compounds, 0.34% hits | AID 1631, 2009; also: potency is read from the fitted curve at half-maximal effect; % is scaled to controls: 0 for no effect and ±100 for the full control effect; nearly all actives have a fitted effect of over 55% in size
#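 hPK-M2, >95% pure; 0.1 mM ADP / 0.5 mM PEP final; imidazole pH7.2 buffer w/ 7 mM MgCl2, 50 mM KCl; 1 h RT; Kinase-Glo lum. Intermediate enzyme activity for dual inhibitor/activator qHTS.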
# IL2 activator: qHTS of IL-2 Activators; activation, % (series mostly up to about 46 µM); AID 652025, 2013; 360,000 compounds, 0.065% hits; IL-2 activation reporter assay, cell-based qHTS; stimulated with anti-CD3/CD4/CD28 beads; in transgenic mouse T cells; in the data active = activation above about 50%; inconclusive = mostly about 30% to 49%; also: 0% is about no effect
#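 Readout: EGFP and DsRed signals by fluorescent plate cytometry. Unstimulated transgenic mouse T cells received compound 60 min before antibody-bead stimulation, then incubated 18 h at 37 degrees C.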
# Integrin act MD: qHTS for Activators of Integrin-Mediated Alleviation for Muscular Dystrophy; alpha7betagal myoblasts, beta-gal FDG fluorescence, 48 h; 350,000 compounds, 0.064% hits; Potency, µM (titrated, usually from 38.3 µM), inactives show at the top dose activation, actives largely listed as activators; AID 624291, 2012;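 also: potency is read from the fitted curve at half-maximal effect; 100% = response of the positive control SU9516; nearly all actives have a fitted effect of over 60% in size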
#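 alpha7betagal+/- myoblasts (passage 13, 250/well) treated 48 h at 37C with compounds at 1:260 dilution of DMSO stock. Lysed, then beta-galactosidase activity read as FDG fluorescence (ex 480/em 540) after 30 min, with pre-read for autofluorescence.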
# Apoferritin bind: qHTS Assay for Identification of Novel General Anesthetics; Potency, µM (highest dose often 77.5 µM), inactives show at the highest dose activity change, negative = displacement, most hits filed as inhibitors; Ferritin light chain (Equus caballus), P02791; 350,000 compounds, 0.074% hits; apoferritin/1-aminoanthracene competitive binding, fluorescence; also: potency is read from the fitted curve at half-maximal effect; % is scaled to controls: 0 for no effect and ±100 for the full control effect; nearly all actives have a fitted effect of over 20% in size
# Target sequence (P02791 2-175 limits assumed): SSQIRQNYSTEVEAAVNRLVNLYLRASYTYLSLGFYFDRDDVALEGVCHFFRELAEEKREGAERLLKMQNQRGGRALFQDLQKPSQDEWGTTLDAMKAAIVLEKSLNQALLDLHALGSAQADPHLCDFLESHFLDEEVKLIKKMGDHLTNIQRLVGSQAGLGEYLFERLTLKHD
#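 Steps: apoferritin (10 uM) was premixed with half-saturated 1-AMA in PBS, compounds were pin-transferred, plates stood 10 min at room temperature, fluorescence was read at 380/535 nm, and curves were fitted with a Hill equation.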
# Starred values were filed as active, the others as inactive; u = inconclusive; x = no result shown; ! = not confirmed by another sample; [ ] = remark or other dose. Unless noted, calls follow the shape of the dose curve; as a rule, active = well fitted curve in the direction sought with a large enough effect; inconclusive = small, poorly fitted or top-dose-only effect, or another doubt; inactive = no such curve, though single readings can be large; an effect the other way counts as inactive or inconclusive.
SMILES,BRCA1 expr up,PKM2 act,IL2 activator,Integrin act MD,Apoferritin bind
CCC(=O)NCCc1c[nH]c2ccccc12,1%,-10%,-1,4%,-7%
O=C(Nc1ccc(F)c(Cl)c1)c1cc(C2CCCN(C(=O)C3CC3)C2)on1 (stereo not given),2.8µM*,x,2,x,x
Cc1cc(NC(=O)Cn2nnc3sc4c(c3c2=O)CCC(C(C)(C)C)C4)no1 (stereo not given),-34%,4%,-1,0%,13µM*
O=C(/C=C/c1cccc([N+](=O)[O-])c1)N1CCOCC1,17%,-16%,-1,23%,0%
CCN(CC)S(=O)(=O)c1cccc(N=Nc2sc(N)nc2C)c1,-28%,x,4,-19%,-20%
O=C(Nc1cccc2nsnc12)c1cccs1,7.1µM*!,-8%,2,-1%,-7%
COc1ccc(-c2ccc(S(=O)(=O)n3nc(OC(=O)c4cccs4)cc3N)cc2)cc1,0%,4%,-1,-12%,-23%
Cc1cccc(OCc2nc(C#N)c(N3CCCC3)o2)c1,-9%,5%,-5,3.5µM*,-4%
CC[C@H](NC(=O)[C@H](CCCN=C(N)N)NC(=O)[C@H](Cc1c[nH]c2ccccc12)NC(=O)[C@@H](N)CS)C(=O)N[C@@H](CCCN=C(N)N)C(=O)N[C@@H](Cc1ccc(O)cc1)C(N)=O,x,x,x,x,3%
Cc1ccc(NC(=O)Cn2cc(S(=O)(=O)Cc3ccc(F)cc3)c3ccccc32)cc1Cl,x,x,x,x,-8%
Cc1ccc(C(=O)CN2C(=O)C(C)Oc3ccccc32)cc1 (stereo not given),11µM*,0%,0,0%,u
O=C(COc1ccc(Cl)cc1Cl)c1ccc[nH]1,10µM*,1%,-3,-17%,-15%
COc1ccc(C(=S)NCS(=O)(=O)c2ccc(C)cc2)cc1,6%,20%,1,-3%,u
COC(=O)C1=C(C)NC(C)=C(C(=O)OC)C1c1ccccc1OCc1c(C)no[n+]1[O-],-2%,-1%,-2,2.8µM*,-23%
O=c1c2ccccc2oc2ncccc12,13µM*,-1%,0,9%,-16%
Cc1ccc(-c2csc3ncnc(Sc4nnnn4C4CC4)c23)cc1,-4%,x,x,x,x
c1ccc(-c2ccc(-n3ccnc3)cc2)cc1,10µM*,-12%,1,23%,-18%
CN1N/C(=C\c2ccccc2)N=C2C(=O)N(C)C(=O)N=C21,-53%,x,x,x,x
CCCCOC(=O)c1ccc(Nc2ncnc3nc[nH]c23)cc1,10µM*,-8%,-2,0%,-8%
COc1ccc(-c2cc(C(F)(F)F)nc(-n3cncn3)n2)cc1,-4%,-2%,-2,12%,32µM*
O=C(c1ccc(S(=O)(=O)NCc2ccco2)cc1)N1CCN(Cc2ccccc2)CC1,-7%,7.9µM*,0,-2%,-6%
Cn1c(OCc2cccnc2)nc2c1c(=O)n(Cc1ccc(Br)cc1)c(=O)n2C,-61%,20µM*,-1,-6%,-12%
Cc1cc(NC(=O)/C(C#N)=C/c2ccc(-c3ccc(SC(F)F)cc3)o2)n(-c2ccccc2)n1,-19%,-14%,100*,20%,6%
O=C(NCCc1c[nH]c2ccccc12)c1ccc(F)cc1F,4µM*,3%,1,23%,-9%
c1ccc2[nH]c(NCCCc3cnc[nH]3)nc2c1,x,x,x,x,4%
SMILES,BRCA1 expr up,PKM2 act,IL2 activator,Integrin act MD,Apoferritin bind
O=C(Cc1ccccc1)NC1CCN(S(=O)(=O)c2ccc(C(=O)O)cc2)CC1,10%,0%,-1,-28%,-7%
CCOC(=O)C1(CCCc2ccccc2)CCN(C(=O)CN2CCOC2=O)CC1,-5%,4%,2,-46%,-13%
Cc1ccc(-c2cc(C(=O)N3CCN(c4ncccn4)CC3)c3cc(Br)ccc3n2)o1,2%,8.9µM*,-5,7%,27%
COc1cccc(C(=O)O/N=C(\N)c2ccc(C)cc2)c1,60%,x,-2,-2%,-5%
Cc1ccc(-c2nc(=Nc3c(C)cc(C)cc3C)sn2-c2ccccc2)cc1,-69%,x,x,x,x
Cc1ccc(Oc2ccc(NC(=O)c3ccco3)cc2)cc1,11µM*,-18%,2,0%[7.66 µM],u
